Measured values taken from the supplement of paper PMC11732987, “Enantioselective OTUD7B fragment discovery through chemoproteomics screening and high-throughput optimisation” (Communications Chemistry, 2025).

Legend:
Experiment in all cases: log2 ratio of Biotin-Ahx-Ub-VS probe labelling (fragment/DMSO); higher = less target engagement (more negative = stronger competition), active = hit call of the paper (q ≤ 0.05, log2 ratio ≤ -1)
Settings in all cases: compound concentration: 200 uM; treatment time: 3 h
[1] = target: T1, USP19 (UniProt O94966)
T1 sequence (whole entry): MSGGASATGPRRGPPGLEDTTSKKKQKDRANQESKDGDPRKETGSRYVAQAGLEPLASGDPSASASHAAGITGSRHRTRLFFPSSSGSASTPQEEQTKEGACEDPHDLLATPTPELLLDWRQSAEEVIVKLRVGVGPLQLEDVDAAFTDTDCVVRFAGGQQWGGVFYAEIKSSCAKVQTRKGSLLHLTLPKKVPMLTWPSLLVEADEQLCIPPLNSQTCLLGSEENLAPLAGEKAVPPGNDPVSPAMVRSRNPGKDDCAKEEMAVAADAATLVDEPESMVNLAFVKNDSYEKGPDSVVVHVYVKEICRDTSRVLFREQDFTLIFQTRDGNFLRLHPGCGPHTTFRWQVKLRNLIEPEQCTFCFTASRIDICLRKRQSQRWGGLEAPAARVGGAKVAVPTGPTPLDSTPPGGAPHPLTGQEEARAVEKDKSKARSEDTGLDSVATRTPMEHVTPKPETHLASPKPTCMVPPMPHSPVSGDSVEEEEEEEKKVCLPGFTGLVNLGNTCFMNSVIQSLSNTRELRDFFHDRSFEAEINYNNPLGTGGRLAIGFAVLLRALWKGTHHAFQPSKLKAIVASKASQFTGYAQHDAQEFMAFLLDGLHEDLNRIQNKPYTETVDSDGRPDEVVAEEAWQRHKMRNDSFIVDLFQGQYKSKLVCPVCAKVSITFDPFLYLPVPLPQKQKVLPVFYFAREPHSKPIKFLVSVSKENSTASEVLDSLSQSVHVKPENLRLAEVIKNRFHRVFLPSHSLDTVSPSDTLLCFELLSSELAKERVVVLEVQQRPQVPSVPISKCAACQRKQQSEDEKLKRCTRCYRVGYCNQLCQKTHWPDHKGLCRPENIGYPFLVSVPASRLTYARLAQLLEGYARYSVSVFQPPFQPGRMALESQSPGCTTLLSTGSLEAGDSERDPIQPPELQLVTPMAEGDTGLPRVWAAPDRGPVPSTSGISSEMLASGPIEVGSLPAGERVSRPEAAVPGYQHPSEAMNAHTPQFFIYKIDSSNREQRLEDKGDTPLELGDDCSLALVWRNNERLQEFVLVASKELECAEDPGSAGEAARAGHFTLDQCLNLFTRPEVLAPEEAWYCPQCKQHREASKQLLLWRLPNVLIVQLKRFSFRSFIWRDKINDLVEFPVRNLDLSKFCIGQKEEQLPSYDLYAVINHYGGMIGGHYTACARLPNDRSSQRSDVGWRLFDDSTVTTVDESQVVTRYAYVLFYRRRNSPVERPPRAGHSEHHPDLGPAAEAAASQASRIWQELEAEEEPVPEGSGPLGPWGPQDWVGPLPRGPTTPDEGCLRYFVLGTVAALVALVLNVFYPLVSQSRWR
Method in brief: (§1)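 HEK293T lysate, 495 µg per sample in Tris/CHAPS/IGEPAL buffer with protease inhibitors, was treated in triplicate with fragment at 200 µM or vehicle for 3 h and then with Biotin-Ahx-Ub-VS at 0.5 µM final for 1 h. Labelled DUBs were NeutrAvidin-enriched, digested with LysC and trypsin, and run by diaPASEF LC-MS/MS. Spectronaut label-free quantities were global-median-normalised, and values are average log2 fragment/vehicle ratios by unpaired t-test on proteins with ≥2 unique peptides.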

[2] = target: T2, USP22 (UniProt Q9UPT9)
T2 sequence (whole entry): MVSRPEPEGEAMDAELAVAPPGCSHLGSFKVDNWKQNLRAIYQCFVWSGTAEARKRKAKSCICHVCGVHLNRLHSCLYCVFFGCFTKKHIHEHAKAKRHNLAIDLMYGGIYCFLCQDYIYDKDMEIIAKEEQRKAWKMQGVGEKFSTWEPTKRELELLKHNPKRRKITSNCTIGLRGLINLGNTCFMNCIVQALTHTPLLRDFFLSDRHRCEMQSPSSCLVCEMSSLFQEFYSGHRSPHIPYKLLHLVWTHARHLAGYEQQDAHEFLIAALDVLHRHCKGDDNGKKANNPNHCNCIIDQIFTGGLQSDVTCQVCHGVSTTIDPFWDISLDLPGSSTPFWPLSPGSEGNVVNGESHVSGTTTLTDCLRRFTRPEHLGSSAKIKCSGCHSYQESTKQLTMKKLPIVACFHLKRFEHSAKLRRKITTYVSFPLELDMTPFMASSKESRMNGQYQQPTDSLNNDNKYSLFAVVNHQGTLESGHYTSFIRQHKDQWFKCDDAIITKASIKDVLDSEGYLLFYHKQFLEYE
Method in brief: as §1

[3] = target: USP24 (UniProt Q9UPU5)
Sequence of USP24 (Q9UPU5 whole entry): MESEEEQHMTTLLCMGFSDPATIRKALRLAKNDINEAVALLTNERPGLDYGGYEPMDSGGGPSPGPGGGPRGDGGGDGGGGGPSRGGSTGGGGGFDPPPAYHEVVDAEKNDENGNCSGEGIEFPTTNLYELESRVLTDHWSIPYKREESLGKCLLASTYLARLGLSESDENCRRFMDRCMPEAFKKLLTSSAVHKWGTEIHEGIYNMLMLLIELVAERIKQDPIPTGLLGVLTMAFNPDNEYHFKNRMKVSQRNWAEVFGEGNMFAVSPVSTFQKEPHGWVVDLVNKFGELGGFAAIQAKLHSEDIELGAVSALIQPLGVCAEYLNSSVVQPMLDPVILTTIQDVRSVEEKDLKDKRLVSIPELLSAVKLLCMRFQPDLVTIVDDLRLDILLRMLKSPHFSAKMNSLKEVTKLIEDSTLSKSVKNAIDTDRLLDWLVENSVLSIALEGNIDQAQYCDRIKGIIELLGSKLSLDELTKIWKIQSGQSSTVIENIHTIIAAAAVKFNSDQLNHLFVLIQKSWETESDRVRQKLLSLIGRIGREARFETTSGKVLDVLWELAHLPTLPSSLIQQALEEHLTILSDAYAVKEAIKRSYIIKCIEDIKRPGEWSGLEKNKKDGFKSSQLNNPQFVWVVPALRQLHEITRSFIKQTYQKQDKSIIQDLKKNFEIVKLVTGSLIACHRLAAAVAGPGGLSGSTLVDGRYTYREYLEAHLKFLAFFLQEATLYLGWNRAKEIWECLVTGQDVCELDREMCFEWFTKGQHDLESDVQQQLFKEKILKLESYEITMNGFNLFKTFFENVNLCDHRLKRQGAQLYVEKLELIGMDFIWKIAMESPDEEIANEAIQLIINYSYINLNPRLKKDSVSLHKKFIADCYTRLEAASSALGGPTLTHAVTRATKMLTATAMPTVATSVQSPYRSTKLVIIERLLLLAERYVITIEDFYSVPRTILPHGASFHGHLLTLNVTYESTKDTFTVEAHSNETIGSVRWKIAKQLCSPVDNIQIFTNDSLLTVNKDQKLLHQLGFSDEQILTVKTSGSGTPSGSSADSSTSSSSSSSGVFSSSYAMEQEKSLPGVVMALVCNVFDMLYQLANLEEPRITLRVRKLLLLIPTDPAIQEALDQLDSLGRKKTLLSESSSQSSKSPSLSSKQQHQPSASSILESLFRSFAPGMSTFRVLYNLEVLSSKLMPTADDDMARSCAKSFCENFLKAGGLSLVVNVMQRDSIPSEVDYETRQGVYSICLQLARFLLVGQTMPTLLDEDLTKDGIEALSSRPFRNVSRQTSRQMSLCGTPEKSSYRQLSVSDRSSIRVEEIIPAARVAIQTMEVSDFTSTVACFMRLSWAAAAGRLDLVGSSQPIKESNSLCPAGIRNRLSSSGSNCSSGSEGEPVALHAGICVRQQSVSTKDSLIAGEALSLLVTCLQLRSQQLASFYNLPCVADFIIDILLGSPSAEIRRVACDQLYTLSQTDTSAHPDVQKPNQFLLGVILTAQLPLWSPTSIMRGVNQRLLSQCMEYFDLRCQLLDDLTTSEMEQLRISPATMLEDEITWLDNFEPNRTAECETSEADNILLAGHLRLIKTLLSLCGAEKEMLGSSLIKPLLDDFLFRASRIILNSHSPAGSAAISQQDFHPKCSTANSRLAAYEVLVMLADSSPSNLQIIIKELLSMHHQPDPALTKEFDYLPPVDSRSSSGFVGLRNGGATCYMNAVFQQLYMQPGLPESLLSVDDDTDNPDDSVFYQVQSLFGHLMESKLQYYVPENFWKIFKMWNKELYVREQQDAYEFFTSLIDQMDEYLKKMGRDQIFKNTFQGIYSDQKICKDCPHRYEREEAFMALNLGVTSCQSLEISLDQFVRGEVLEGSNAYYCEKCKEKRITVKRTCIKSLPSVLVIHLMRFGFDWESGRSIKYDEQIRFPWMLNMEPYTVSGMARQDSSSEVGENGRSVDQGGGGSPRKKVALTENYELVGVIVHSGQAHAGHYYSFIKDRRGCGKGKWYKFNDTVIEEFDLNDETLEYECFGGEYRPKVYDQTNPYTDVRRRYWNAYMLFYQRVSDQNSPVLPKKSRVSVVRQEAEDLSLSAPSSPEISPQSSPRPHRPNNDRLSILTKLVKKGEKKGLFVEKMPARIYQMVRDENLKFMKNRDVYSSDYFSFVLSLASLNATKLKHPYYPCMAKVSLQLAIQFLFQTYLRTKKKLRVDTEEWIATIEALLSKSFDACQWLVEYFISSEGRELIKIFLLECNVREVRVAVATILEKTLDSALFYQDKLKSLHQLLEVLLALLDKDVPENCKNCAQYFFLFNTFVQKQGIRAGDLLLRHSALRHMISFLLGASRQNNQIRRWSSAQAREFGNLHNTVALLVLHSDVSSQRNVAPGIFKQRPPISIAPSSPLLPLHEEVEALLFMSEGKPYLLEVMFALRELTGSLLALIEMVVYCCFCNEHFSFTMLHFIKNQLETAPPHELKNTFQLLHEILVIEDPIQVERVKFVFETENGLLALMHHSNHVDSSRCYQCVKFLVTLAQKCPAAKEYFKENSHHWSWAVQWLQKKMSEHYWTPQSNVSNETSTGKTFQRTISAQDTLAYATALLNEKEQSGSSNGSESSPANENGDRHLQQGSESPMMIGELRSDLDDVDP
Method in brief: as §1

[4] = target: T3, USP25 (UniProt Q9UHP3)
T3 sequence (whole entry): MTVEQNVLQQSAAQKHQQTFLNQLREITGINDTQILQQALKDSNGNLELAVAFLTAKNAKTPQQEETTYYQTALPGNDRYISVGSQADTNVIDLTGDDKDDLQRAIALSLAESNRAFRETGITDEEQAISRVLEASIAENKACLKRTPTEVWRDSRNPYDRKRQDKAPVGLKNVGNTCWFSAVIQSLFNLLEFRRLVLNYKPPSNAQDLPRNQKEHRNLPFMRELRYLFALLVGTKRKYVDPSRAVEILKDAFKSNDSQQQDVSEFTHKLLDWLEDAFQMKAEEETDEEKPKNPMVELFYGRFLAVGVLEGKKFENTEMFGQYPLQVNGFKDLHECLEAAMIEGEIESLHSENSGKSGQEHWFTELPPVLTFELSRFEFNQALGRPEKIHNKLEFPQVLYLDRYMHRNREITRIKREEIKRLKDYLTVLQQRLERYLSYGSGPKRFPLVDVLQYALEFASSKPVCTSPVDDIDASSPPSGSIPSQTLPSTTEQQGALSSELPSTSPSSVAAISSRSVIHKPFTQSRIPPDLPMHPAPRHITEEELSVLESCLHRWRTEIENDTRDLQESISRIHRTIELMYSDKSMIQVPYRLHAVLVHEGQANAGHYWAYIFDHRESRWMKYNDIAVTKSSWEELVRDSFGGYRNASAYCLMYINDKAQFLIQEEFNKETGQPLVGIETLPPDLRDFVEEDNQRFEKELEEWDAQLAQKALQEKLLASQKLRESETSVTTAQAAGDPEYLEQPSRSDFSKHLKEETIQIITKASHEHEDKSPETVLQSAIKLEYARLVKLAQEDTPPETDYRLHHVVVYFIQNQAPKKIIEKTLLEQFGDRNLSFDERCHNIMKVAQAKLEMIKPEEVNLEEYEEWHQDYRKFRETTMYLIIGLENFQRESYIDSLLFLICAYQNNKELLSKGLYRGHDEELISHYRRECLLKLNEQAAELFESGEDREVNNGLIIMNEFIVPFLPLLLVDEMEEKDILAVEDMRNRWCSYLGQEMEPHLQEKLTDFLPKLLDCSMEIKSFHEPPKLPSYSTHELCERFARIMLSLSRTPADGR
Method in brief: as §1

[5] = target: T4, USP28 (UniProt Q96RU2)
T4 sequence (whole entry): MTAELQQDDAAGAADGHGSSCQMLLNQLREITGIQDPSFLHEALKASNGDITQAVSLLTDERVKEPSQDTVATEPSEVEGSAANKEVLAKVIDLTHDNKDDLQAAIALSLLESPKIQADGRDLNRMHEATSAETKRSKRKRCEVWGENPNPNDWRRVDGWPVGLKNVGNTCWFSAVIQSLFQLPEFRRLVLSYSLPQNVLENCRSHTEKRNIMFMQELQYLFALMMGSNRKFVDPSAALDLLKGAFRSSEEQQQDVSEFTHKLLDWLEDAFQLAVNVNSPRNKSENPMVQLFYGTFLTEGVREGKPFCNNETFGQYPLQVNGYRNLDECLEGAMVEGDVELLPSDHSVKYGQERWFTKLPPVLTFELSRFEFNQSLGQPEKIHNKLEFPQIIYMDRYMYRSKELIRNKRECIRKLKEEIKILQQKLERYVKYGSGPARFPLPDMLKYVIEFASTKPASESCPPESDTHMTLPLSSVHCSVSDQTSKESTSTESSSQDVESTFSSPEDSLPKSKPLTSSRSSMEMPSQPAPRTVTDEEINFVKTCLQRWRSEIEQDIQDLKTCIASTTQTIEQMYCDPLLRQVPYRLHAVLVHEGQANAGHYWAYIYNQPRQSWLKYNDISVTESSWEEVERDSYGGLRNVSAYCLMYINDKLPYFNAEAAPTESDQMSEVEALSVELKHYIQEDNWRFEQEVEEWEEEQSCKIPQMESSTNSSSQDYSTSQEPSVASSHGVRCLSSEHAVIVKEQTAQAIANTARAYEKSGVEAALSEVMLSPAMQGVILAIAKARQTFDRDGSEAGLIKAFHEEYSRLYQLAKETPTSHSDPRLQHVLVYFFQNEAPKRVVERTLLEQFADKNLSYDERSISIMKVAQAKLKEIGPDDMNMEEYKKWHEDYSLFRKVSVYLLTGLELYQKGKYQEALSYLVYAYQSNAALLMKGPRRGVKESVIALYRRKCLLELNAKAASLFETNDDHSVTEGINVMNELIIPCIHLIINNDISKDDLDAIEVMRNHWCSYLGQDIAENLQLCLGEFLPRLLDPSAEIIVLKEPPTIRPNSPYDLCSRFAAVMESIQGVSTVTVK
Method in brief: as §1

Measured: log2 ratio of Biotin-Ahx-Ub-VS probe labelling

CC(O)CC1CCN(C(=O)CCl)CC1 (stereo not given)
inactive: [1] -0.322 | [2] 0.037 | [3] -0.234 | [4] -0.398 | [5] -0.223
